{"source": "PubChem BioAssay (NCATS)", "key": {"[1]": {"experiment": "Primary qHTS for small molecule stabilizers of the endoplasmic reticulum resident proteome: Secreted ER Calcium Modulated Protein (SERCaMP) assay (AID 1508630)", "how_it_was_run": "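GLuc-SERCaMP-expressing SH-SY5Y cells, pretreated 16 h with compound, are challenged with thapsigargin to empty ER calcium stores; after 4 h, coelenterazine is added directly to the medium and luminescence is imaged.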"}, "Papain (Carica papaya)": {"target": "Papain (Carica papaya) (UniProt P00784)", "sequence (P00784 whole entry, looked up)": "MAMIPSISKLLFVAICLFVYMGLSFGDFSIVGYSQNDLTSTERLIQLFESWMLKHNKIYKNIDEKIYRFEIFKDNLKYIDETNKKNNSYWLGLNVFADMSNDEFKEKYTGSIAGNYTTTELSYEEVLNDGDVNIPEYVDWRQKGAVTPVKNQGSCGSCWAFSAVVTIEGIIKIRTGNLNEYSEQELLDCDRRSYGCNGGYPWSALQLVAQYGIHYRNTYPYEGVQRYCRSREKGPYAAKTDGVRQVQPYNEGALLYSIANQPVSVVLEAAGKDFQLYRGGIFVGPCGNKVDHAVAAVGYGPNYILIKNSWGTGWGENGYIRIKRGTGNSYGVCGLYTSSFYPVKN", "experiment": "Primary qHTS assay for inhibitors of the protease papain (AID 1645873);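 also: papain turnover of Z-FR-AMC read as the AMC fluorescence gain over 10 min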; also: potency is read from the fitted curve at half-maximal effect"}, "[2]": {"target": "Catechol O-methyltransferase (Homo sapiens) (UniProt P21964)", "sequence (P21964 whole entry, looked up)": "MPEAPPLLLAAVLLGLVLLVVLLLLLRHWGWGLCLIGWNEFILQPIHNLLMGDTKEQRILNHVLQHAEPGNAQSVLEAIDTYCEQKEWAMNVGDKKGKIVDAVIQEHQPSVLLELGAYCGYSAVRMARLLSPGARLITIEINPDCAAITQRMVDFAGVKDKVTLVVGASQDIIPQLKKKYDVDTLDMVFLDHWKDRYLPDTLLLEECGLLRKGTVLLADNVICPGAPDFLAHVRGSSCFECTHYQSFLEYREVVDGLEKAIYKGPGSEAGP", "experiment": "Confirmatory Screen for Target Class Profiling of Small Molecule Inhibitors of Methyltransferases (AID 1745852; calls by dose curve)", "conditions": "MTase-Glo luminescence, SAH detection, recombinant enzyme; measured here: COMT max response; stronger effect = lower value"}, "[3]": {"target": "Guanidinoacetate N-methyltransferase (Homo sapiens) (UniProt Q14353)", "experiment": "Confirmatory Screen for Target Class Profiling of Small Molecule Inhibitors of Methyltransferases (AID 1745852); also: potency is read from the fitted curve at half-maximal effect", "conditions": "MTase-Glo luminescence, SAH detection, recombinant enzyme; activity change, negative = inhibition: at 57.3 µM (top of the series)"}, "[4]": {"target": "Nicotinamide N-methyltransferase (Homo sapiens) (UniProt P40261)", "sequence (P40261 whole entry, looked up)": "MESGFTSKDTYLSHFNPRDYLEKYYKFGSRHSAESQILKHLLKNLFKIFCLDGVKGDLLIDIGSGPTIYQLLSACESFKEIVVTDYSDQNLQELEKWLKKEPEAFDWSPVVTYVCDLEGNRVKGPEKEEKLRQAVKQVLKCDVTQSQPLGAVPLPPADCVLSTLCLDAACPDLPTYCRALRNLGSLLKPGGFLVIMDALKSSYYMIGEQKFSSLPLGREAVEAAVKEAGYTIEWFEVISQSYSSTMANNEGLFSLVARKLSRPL", "experiment": "Confirmatory Screen for Target Class Profiling of Small Molecule Inhibitors of Methyltransferases (AID 1745852)", "conditions": "MTase-Glo luminescence, SAH detection, recombinant enzyme; measured here: NNMT max response; stronger effect = lower value"}, "[5]": {"target": "Phenylethanolamine N-methyltransferase (Homo sapiens) (UniProt P11086)", "sequence (P11086 whole entry, looked up)": "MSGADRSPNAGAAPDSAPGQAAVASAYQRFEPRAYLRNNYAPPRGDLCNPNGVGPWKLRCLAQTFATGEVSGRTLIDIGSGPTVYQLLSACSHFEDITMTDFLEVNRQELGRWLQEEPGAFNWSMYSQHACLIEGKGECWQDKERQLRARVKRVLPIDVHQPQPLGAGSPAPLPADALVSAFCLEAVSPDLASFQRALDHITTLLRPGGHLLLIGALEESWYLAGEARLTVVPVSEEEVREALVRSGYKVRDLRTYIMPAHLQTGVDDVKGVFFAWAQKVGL", "experiment": "Confirmatory Screen for Target Class Profiling of Small Molecule Inhibitors of Methyltransferases (AID 1745852)", "conditions": "MTase-Glo luminescence, SAH detection, recombinant enzyme; measured here: PNMT max response; stronger effect = lower value"}, "[6]": {"experiment": "Primary qHTS for inhibitors of nuclear receptor binding SET domain protein 2 (NSD2) in an isogenic RCH-ACV NSD2 p.E1099K mutant (9B) (AID 1645876); also: potency is read from the fitted curve at half-maximal effect; nearly all actives have a fitted effect of over 70% in size"}, "[7]": {"experiment": "Primary qHTS for inhibitors of nuclear receptor binding SET domain protein 2 (NSD2) in an RCH-ACV wild type WT cells (2C) (AID 1645877); also: potency is read from the fitted curve at half-maximal effect; nearly all actives have a fitted effect of over 70% in size"}, "[8]": {"target": "Rap guanine nucleotide exchange factor 3 (Homo sapiens) (UniProt O95398)", "sequence (O95398 whole entry, looked up)": "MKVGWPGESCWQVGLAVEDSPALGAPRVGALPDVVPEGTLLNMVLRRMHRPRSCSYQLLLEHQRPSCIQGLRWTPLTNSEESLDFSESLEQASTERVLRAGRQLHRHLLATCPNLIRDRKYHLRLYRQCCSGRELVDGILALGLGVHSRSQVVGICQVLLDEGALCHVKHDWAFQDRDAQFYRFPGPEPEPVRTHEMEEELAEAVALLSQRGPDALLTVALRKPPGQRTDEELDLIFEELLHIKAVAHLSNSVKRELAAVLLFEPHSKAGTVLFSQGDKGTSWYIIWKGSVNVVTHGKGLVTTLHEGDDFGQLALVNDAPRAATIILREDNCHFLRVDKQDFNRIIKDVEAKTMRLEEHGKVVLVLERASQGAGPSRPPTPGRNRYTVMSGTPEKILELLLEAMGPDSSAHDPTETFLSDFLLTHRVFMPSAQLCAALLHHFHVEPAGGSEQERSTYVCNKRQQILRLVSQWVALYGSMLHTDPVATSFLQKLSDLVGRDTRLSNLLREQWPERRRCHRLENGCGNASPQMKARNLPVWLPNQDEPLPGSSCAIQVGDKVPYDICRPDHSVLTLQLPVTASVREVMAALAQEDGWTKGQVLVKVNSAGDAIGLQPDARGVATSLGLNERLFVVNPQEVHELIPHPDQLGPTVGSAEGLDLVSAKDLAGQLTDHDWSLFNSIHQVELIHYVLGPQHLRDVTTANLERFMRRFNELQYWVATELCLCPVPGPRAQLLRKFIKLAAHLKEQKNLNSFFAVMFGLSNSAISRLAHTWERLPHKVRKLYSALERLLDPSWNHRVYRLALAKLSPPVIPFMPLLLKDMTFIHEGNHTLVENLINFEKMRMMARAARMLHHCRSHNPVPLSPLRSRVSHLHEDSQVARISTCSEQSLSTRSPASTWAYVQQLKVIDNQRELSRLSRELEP", "experiment": "Confirmatory qHTS for agonist of cAMP-regulated guanine nucleotide exchange factor 3 (EPAC1) (AID 1645881);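 also: EPAC1 catalysed release of BODIPY-GDP from Rap1B seen as fluorescence loss; nearly all actives have a fitted effect of over 75% in size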"}, "[9]": {"target": "Rap guanine nucleotide exchange factor 4 (Homo sapiens) (UniProt Q8WZA2)", "sequence (Q8WZA2 whole entry, looked up)": "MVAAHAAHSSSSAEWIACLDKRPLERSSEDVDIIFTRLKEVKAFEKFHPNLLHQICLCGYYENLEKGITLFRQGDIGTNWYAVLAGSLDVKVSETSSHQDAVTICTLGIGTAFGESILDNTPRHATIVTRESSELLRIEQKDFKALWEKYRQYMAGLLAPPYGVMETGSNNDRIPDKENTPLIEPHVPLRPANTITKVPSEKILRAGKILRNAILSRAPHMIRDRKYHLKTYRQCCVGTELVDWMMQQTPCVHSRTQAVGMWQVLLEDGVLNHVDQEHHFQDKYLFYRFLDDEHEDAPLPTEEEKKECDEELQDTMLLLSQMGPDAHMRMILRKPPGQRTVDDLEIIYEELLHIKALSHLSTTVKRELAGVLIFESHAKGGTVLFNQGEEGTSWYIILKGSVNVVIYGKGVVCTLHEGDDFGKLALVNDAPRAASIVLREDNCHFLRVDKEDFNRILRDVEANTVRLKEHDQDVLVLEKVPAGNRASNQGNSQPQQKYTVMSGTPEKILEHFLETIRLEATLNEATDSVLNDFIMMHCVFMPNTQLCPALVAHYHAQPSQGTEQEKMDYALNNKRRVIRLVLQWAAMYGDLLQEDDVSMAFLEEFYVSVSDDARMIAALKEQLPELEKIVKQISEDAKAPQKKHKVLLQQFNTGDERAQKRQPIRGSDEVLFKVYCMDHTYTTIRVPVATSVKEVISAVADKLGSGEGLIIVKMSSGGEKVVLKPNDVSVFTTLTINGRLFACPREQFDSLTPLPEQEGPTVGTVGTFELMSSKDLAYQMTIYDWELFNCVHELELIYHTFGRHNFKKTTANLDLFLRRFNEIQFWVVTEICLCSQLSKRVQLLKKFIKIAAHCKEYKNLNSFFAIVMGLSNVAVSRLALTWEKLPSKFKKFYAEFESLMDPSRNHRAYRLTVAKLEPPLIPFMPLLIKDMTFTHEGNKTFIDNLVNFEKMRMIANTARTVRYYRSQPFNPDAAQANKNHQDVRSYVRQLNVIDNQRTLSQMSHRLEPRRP", "experiment": "Confirmatory qHTS for agonist of cAMP-regulated guanine nucleotide exchange factor 4 (EPAC2) (AID 1645884);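 also: nucleotide exchange releases bodipy-GDP from Rap1 and this lowers its fluorescence; nearly all actives have a fitted effect of over 65% in size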"}, "[10]": {"target": "Rap guanine nucleotide exchange factor 4 (Homo sapiens) (UniProt Q8WZA2)", "experiment": "Confirmatory qHTS for antagonist of cAMP-regulated guanine nucleotide exchange factor 4 (EPAC2) (AID 1645885); also: potency is read from the fitted curve at half-maximal effect; nearly all actives have a fitted effect of over 25% in size"}}, "note": "Records with an inconclusive call do not appear. Where a call stands in place of a potency, no number is given. The source made the active and inactive calls. Unless noted, calls follow the shape of the dose curve; as a rule, active = well fitted curve in the direction sought with a large enough effect; inconclusive = small, poorly fitted or top-dose-only effect, or another doubt; inactive = no such curve, though single readings can be large; an effect the other way counts as inactive or inconclusive.", "data": [{"smiles": "CC#CCOC(=O)c1c(C)nc2sc3c(c2c1N)CCC(O)C3", "note": "(stereo not given)", "values": [{"measurement": "Potency", "setting": "[1]", "result": "inactive"}, {"measurement": "Potency", "setting": "Papain (Carica papaya)", "result": "inactive"}]}, {"smiles": "CC(C)(C)NCC(O)COc1cccc2[nH]c(=O)[nH]c12", "note": "(stereo not given)", "values": [{"measurement": "Potency", "setting": "[1]", "result": "inactive"}, {"measurement": "Potency", "setting": "Papain (Carica papaya)", "result": "inactive"}]}, {"smiles": "CN1CCC2(CCN3CCc4c(oc5ccccc45)C3C2)N(C)C1=O", "note": "(stereo not given)", "values": [{"measurement": "Potency", "setting": "[1]", "result": "inactive"}, {"measurement": "Potency", "setting": "Papain (Carica papaya)", "result": "inactive"}]}, {"smiles": "N=C(N)c1ccccc1", "values": [{"measurement": "Potency", "setting": "Papain (Carica papaya)", "result": "inactive"}]}, {"smiles": "COc1cc2c(CCNC(C)=O)c[nH]c2cc1O", "values": [{"measurement": "Potency", "setting": "Papain (Carica papaya)", "result": "inactive"}]}, {"smiles": "Cc1cc(Cn2cnc3c2C[C@@H](C(=O)O)N(C(=O)C(c2ccccc2)c2ccccc2)C3)ccc1N", "values": [{"measurement": "Potency", "setting": "[1]", "result": "inactive"}, {"measurement": "Potency", "setting": "Papain (Carica papaya)", "result": "inactive"}]}, {"smiles": "Cn1c(=O)c2[nH]c(-c3ccc(S(=O)(=O)O)cc3)nc2n(C)c1=O", "values": [{"measurement": "Potency", "setting": "[1]", "result": "inactive"}, {"measurement": "Potency", "setting": "Papain (Carica papaya)", "result": "25.1 µM (active)"}, {"measurement": "activity", "setting": "[2]", "result": -8.67, "unit": "%"}, {"measurement": "activity change, negative = inhibition", "setting": "[3]", "result": 1.75, "unit": "%"}, {"measurement": "activity", "setting": "[4]", "result": -17.8, "unit": "%"}, {"measurement": "activity", "setting": "[5]", "result": -5.47, "unit": "%"}]}, {"smiles": "COc1ccc(-c2ccc(N)[n+](CCCC(=O)O)n2)cc1", "values": [{"measurement": "Potency", "setting": "[1]", "result": "inactive"}, {"measurement": "Potency", "setting": "Papain (Carica papaya)", "result": "inactive"}]}, {"smiles": "c1ccc2nc(C3=NCCN3)ccc2c1", "values": [{"measurement": "Potency", "setting": "[1]", "result": "inactive"}, {"measurement": "Potency", "setting": "Papain (Carica papaya)", "result": "inactive"}]}, {"smiles": "O=C(O)C1=CC(=C(c2ccc(O)c(C(=O)O)c2)c2ccc(O)c(C(=O)O)c2)C=CC1=O", "values": [{"measurement": "Potency", "setting": "Papain (Carica papaya)", "result": "7.94 µM (active)"}, {"measurement": "activity", "setting": "[2]", "result": -24.2, "unit": "%"}, {"measurement": "Potency", "setting": "[3]", "result": "24.3 µM (active)"}, {"measurement": "activity", "setting": "[4]", "result": -4.1, "unit": "%"}, {"measurement": "activity", "setting": "[5]", "result": 2.52, "unit": "%"}]}, {"smiles": "COc1ccccc1N1CCN(CCCNc2c(C)c(=O)n(C)c(=O)n2C)CC1", "values": [{"measurement": "Potency", "setting": "[1]", "result": "inactive"}, {"measurement": "Potency", "setting": "Papain (Carica papaya)", "result": "inactive"}]}, {"smiles": "N[C@@H](CCCC(=O)O)C(=O)O", "values": [{"measurement": "Potency", "setting": "[1]", "result": "inactive"}, {"measurement": "Potency", "setting": "Papain (Carica papaya)", "result": "inactive"}]}, {"smiles": "O=C1Cc2c([nH]c3ccc(Br)cc23)-c2ccccc2N1", "values": [{"measurement": "Potency", "setting": "[1]", "result": "inactive"}, {"measurement": "Potency", "setting": "Papain (Carica papaya)", "result": "inactive"}, {"measurement": "Potency", "setting": "[6]", "result": "6.51 µM (active)"}, {"measurement": "Potency", "setting": "[7]", "result": "5.8 µM (active)"}]}, {"smiles": "c1ccc(C2CN3CCSC3=N2)cc1", "note": "(stereo not given)", "values": [{"measurement": "Potency", "setting": "Papain (Carica papaya)", "result": "inactive"}]}, {"smiles": "NC(=O)CC[C@H](N)C(=O)O", "values": [{"measurement": "Potency", "setting": "Papain (Carica papaya)", "result": "inactive"}]}, {"smiles": "CC(=O)N[C@@H](Cc1c[nH]c2ccccc12)C(=O)OCc1cc(C(F)(F)F)cc(C(F)(F)F)c1", "values": [{"measurement": "Potency", "setting": "[1]", "result": "inactive"}, {"measurement": "Potency", "setting": "Papain (Carica papaya)", "result": "inactive"}, {"measurement": "Potency", "setting": "[8]", "result": "inactive"}, {"measurement": "Potency", "setting": "[9]", "result": "inactive"}, {"measurement": "Potency", "setting": "[10]", "result": "35 µM (active)"}]}]}
